Laboratory results as given in PubChem BioAssay (EPA / NIEHS).
Results filed as inconclusive are left out. Calls of active or inactive are those of the source. Rule for the calls: active = hit-call score of the fitted dose curve at least 0.9, where 1 is the maximum; inconclusive = response in the unintended direction; inactive = score below 0.9.

target: human Thyroid Receptor Alpha (TRa), THRA (gene 7067) (UniProt P10827); experiment: NVS_NR_hTRa_Antagonist: NovaScreen (NVS) Nuclear Receptor Binding Assay for human Thyroid Receptor Alpha Antagonism (TRa) (AID 2283362)
Description: NVS_NR_hTRa_Antagonist is a biochemical, single-readout assay that uses extracted gene-proteins in a cell-free assay. Measurements were taken 1 hour after chemical dosing in a 384-well plate.NVS_NR_hTRa_Antagonist is one of one assay component(s) measured or calculated from the NVS_NR_hTRa_Antagonist assay. It is designed to make measurements of enzyme-linked immunosorbent assay, a form of binding reporter, as detected with chemiluminescence signals by AlphaLISA immunoassay technology.Data from the assay component NVS_NR_hTRa_Antagonist was analyzed into 1 assay endpoint. This assay endpoint, NVS_NR_hTRa_Antagonist, was analyzed in the positive analysis fitting direction relative to DMSO as the negative control and baseline of activity. Using a type of binding reporter, loss-of-signal activity can be used to understand changes in the binding as they relate to the gene THRA. Furthermore, this assay endpoint can be referred to as a primary readout, because the performed assay has only produced 1 assay endpoint. To generalize the intended target to other relatable targets, this assay endpoint is annotated to the nuclear receptor intended target family, where the subfamily is non-steroidal.
Binding assays used specific radioligands (tritiated, iodinated) with non-radioactive competitive displacement ligands in agonist or antagonist protocols (as indicated) and various reference compounds and inhibitors to titrate specific binding to receptors and transporters. Most enzyme assays (CYPs, kinases, phosphatases, proteases, HDACs) used recombinant protein and specific substrates (fluorescence mostly, some colorimetric and radioactive) and inhibitors, followed by a biochemical separation of substrate and product. All assays for the biochemical HTS were initially run in duplicate at a single concentration (10 uM for CYP450 assays and 25 uM for all others). […] Each assay was run with positive and negative controls, and concurrent controls on every plate. The follow-up (secondary) screen tested active chemical-pairs in concentration series, as well as a few additional assays not tested in the primary screen, some selected negative inactives, and several cases re-run in the concentration series for confirmatory purposes.

Sequence of human Thyroid Receptor Alpha (TRa), THRA (gene 7067) (P10827 whole entry, looked up): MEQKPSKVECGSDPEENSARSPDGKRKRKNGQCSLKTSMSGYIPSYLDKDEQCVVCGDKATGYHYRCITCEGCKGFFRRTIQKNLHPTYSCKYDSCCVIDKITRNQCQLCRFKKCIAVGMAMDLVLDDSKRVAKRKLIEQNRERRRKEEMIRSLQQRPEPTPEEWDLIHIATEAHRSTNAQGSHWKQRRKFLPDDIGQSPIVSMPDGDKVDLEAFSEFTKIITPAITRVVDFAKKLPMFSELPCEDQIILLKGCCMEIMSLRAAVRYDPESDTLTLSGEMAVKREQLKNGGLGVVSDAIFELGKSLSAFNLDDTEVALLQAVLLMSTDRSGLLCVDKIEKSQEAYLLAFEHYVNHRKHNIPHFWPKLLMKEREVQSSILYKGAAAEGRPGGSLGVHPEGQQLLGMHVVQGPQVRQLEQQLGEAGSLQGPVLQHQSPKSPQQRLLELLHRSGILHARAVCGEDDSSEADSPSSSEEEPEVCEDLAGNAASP

SMILES | outcome | AC50
CC(C)N(C(=O)SCC(Cl)=C(Cl)Cl)C(C)C | inactive | –
CCC(CC)Nc1c([N+](=O)[O-])cc(C)c(C)c1[N+](=O)[O-] | inactive | –
CCOP(=O)(OCC)Oc1cc(C)nc(C(C)C)n1 | inactive | –
S=C1NCCN1 | inactive | –
CNC(=O)ON=C(SC)C(=O)N(C)C | inactive | –
CCOC(=O)CC(SP(=O)(OC)OC)C(=O)OCC (configuration not stated) | inactive | –
CCc1cnc(C2=NC(C)(C(C)C)C(=O)N2)c(C(=O)O)c1 (configuration not stated) | – | 17.7 µM (active)
CCOP(=S)(OCC)Oc1ccc([N+](=O)[O-])cc1 | inactive | –
CCCCN(CC)c1c([N+](=O)[O-])cc(C(F)(F)F)cc1[N+](=O)[O-] | inactive | –
CC(C1CC1)C(O)(Cn1cncn1)c1ccc(Cl)cc1 (configuration not stated) | inactive | –
C=C(C)[C@H]1Cc2c(ccc3c2O[C@@H]2COc4cc(OC)c(OC)cc4[C@@H]2C3=O)O1 | inactive | –
CN(C)[C@@H]1C(=O)C(C(N)=O)=C(O)[C@@]2(O)C(=O)C3=C(O)c4c(O)cccc4[C@@](C)(O)[C@H]3[C@H](O)[C@@H]12 | inactive | –
